Results reported in PubChem BioAssay (NCATS).
Results filed as inconclusive are left out. A number with no mark means an inactive call. The source made the active and inactive calls. Calls come from the whole dose curve; as a rule, active = well fitted inhibition curve with a large enough effect; inconclusive = small, poorly fitted or top-dose-only effect; inactive = flat fitted curve, though single readings scatter.

system: CRL-7250; assay: Cytotoxic Profiling of Annotated Libraries Using Quantitative High-Throughput Screening (AID 1296008); settings: Five cell lines viability, CellTiter-Glo ATP luminescence, 48-72 h; max response: hits give low values; note: nearly all actives have a fitted effect of over 60% in size
Procedure, shortened: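 Cytotoxicity was measured as CellTiter-Glo ATP luminescence, read after 10 min at room temperature. Compound treatment of the cells lasted 48 or 72 hr at 37 degrees Celsius in a qHTS format.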
% is set by controls: 0 for no effect and ±100 for the full control effect; potency is the fitted concentration of half-maximal effect.

Structure (SMILES)	outcome	Potency	max response [%]
CC1CCC2(OC1)OC1CC3C4CC=C5CC(O)CC(O[C@@H]6OC[C@@H](O)[C@H](O)[C@H]6O)C5(C)C4CCC3(C)C1(O)C2C (stereo partly drawn)	inactive	–	–
COC(=O)N(C)c1c(N)nc(-c2nn(Cc3ccccc3F)c3ncccc23)nc1N	inactive	–	–
CCn1c(=O)c(-c2ccn[nH]2)cc2c(C)nc(N)nc21	–	2.31 µM (active)	–
N#Cc1ccc(C(=O)N2CCC3(CC2)N=C(N)c2c(F)ccc(F)c2N3)cn1	–	–	-4.2
COc1ccc(CCC(=O)c2c(O)cc(O)cc2O[C@@H]2O[C@H](CO)[C@@H](O)[C@H](O)[C@H]2O)cc1	–	–	-5.63
CCC(C)C(=O)OC1CC(C)C=C2C=CC(C)C(CCC(O)CC(O)CC(=O)O)C21 (stereo not drawn)	–	7.09 µM (active)	–
CC1(C)CCC2(C(=O)OC3OC(CO)C(O)C(O)C3O)CCC3(C)C(=CCC4C5(C)CCC(O)C(C)(C(=O)O)C5CCC43C)C2C1O (stereo not drawn)	–	–	3.57
COc1cc2c(cc1OC)[C@@H]1[C@H](O)[C@@H](OC)C=C3CCN(C2)[C@H]31	–	12.8 µM (active)	–
